Eight compounds from PubChem BioAssay (NCI) can be followed below.

Among the test systems are SK-MEL-2 melanoma; EKVX NSCLC; SN12C renal; UO-31 renal; TK-10 renal; CAKI-1 renal; A498 renal; CCRF-CEM leukemia; MOLT-4 leukemia; SR leukemia; RPMI-8226 leukemia; OVCAR-8 ovarian; OVCAR-5 ovarian; OVCAR-4 ovarian; SK-OV-3 ovarian; IGROV1 ovarian; OVCAR-3 ovarian; HS 578T breast; NCI/ADR-RES ovarian; ACHN renal.
Common to all, as to assay: NCI-60 one-dose screen, 48 h (100 = growth as untreated, 0 = no growth, -100 = all killed)
Conditions in all cases: 10 µM unless noted

About 83,000 compounds went through this panel and 20% of them were active in at least one assay; those are over-represented in the sample as a whole.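 Activity criterion: percent growth below 10, measured after cells in 96-well plates were exposed to a single compound concentration for 48 hours.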 A number with no mark means an inactive call. Activity calls are given as the source filed them.

Turning to `NS(=O)(=O)c1ccc(Nc2nc3n[nH]c(Nc4ccccc4)c3c(=O)[nH]2)cc1`, the growth with SK-MEL-2 melanoma is 101%; in the experiment on EKVX NSCLC, 107%; in the experiment with SN12C renal it was 103%; with UO-31 renal, 74.9%; in the experiment on TK-10 renal it was 106%; in the experiment with CAKI-1 renal, 88.7%. In addition, the growth in the experiment with A498 renal was 88.9%; in the experiment with CCRF-CEM leukemia it was 105%; with MOLT-4 leukemia, 89.2%; in the experiment on SR leukemia, 94.1%; in the experiment on RPMI-8226 leukemia it was 107%; in the experiment on OVCAR-8 ovarian it was 100%. Moreover, the growth is 111% in the experiment with OVCAR-5 ovarian; 105% in the experiment on OVCAR-4 ovarian; 84.4% in the experiment with SK-OV-3 ovarian; 102% in the experiment on IGROV1 ovarian; 106% in the experiment with OVCAR-3 ovarian; 103% in the experiment with HS 578T breast. Also, the growth with NCI/ADR-RES ovarian is 99.7%.

Regarding `COc1ccc(C(=O)/C=C/c2cc3ccccc3[nH]c2=O)cc1`, the growth in the experiment with SK-MEL-2 melanoma is 55.1%; in the experiment with EKVX NSCLC, 79%; in the experiment on SN12C renal, 45%; with UO-31 renal it was 24.9%; in the experiment on TK-10 renal it was 24.7%; in the experiment with ACHN renal, 57.9%. For the same compound, the growth in the experiment on CAKI-1 renal is 42.8%; in the experiment on CCRF-CEM leukemia, 19.5%; with MOLT-4 leukemia, 32.5%; with RPMI-8226 leukemia it was 15.3%; with OVCAR-8 ovarian it was 20.4%; in the experiment with OVCAR-5 ovarian it was 52.2%. For the same compound, the growth in the experiment on OVCAR-4 ovarian was 58.6%; with SK-OV-3 ovarian, 53%; in the experiment on IGROV1 ovarian, 50.5%; in the experiment with OVCAR-3 ovarian it was -19% (active); in the experiment on HS 578T breast, 53.6%; in the experiment on NCI/ADR-RES ovarian, -5.27% (active).

`CC(=O)C1=C(O)C=C2Oc3c(C(=O)/C=C/c4cc(Cl)cc(Cl)c4)c(O)c(C)c(O)c3[C@]2(C)C1=O`: the growth with SK-MEL-2 melanoma is -62.8% (active); in the experiment on EKVX NSCLC, -15.6% (active); in the experiment with SN12C renal, -31.8% (active); with UO-31 renal, -15.1% (active); in the experiment with TK-10 renal, -17.4% (active); with ACHN renal, -12.4% (active). Besides, the growth in the experiment with CAKI-1 renal is 2.74% (active); in the experiment with CCRF-CEM leukemia it was -22% (active); in the experiment with MOLT-4 leukemia, -25.3% (active); in the experiment with SR leukemia, -20.5% (active); in the experiment with RPMI-8226 leukemia, -22.1% (active); in the experiment on OVCAR-8 ovarian, -24.3% (active). The growth with OVCAR-4 ovarian is 8.73% (active); in the experiment on SK-OV-3 ovarian, -24.4% (active); in the experiment with IGROV1 ovarian, -13.8% (active); in the experiment with OVCAR-3 ovarian, -28.6% (active); with HS 578T breast, -16.6% (active); with NCI/ADR-RES ovarian, -40.9% (active).

Take `Cc1nc2sc(C(=O)Nc3cccc4c3OCCO4)c(N)c2cc1C(C)O` (stereo not given): the growth in the experiment with SK-MEL-2 melanoma was 17.1%; in the experiment on EKVX NSCLC, 35.1%; in the experiment on SN12C renal, 40.4%; in the experiment with UO-31 renal, 44.3%; in the experiment with TK-10 renal, 55.7%; with ACHN renal, 44.8%. The growth with CAKI-1 renal is 40.9%; in the experiment on CCRF-CEM leukemia it was 19.3%; in the experiment on MOLT-4 leukemia it was 28.2%; in the experiment on SR leukemia, 26.4%; with RPMI-8226 leukemia it was 26.5%; in the experiment with OVCAR-8 ovarian it was 49.5%. Also, the growth in the experiment with OVCAR-4 ovarian was 69.4%; in the experiment on SK-OV-3 ovarian it was -11.4% (active); with IGROV1 ovarian it was 49%; in the experiment with OVCAR-3 ovarian, 7.73% (active); with HS 578T breast, 33.5%; in the experiment on NCI/ADR-RES ovarian, 31%.

As for `CCCCCCCCCCNC(=O)CCl`, the growth with SK-MEL-2 melanoma is 85.7%; in the experiment with EKVX NSCLC, 95.9%; in the experiment on SN12C renal, 63.8%; in the experiment on UO-31 renal it was 58.1%; in the experiment with TK-10 renal, 83.8%; in the experiment with CAKI-1 renal, -59.4% (active). Also, the growth with A498 renal is 85.9%; with CCRF-CEM leukemia, 57.8%; in the experiment with MOLT-4 leukemia, 54.8%; in the experiment with SR leukemia it was 51.4%; with RPMI-8226 leukemia, 82.3%; in the experiment on OVCAR-8 ovarian, 47.8%. In addition, the growth with OVCAR-5 ovarian is 111%; with OVCAR-4 ovarian, 80.3%; in the experiment on SK-OV-3 ovarian it was 111%; with IGROV1 ovarian, 44.1%; in the experiment with OVCAR-3 ovarian it was 52.8%; in the experiment with HS 578T breast, 84.6%. In the experiment on NCI/ADR-RES ovarian, the growth was 73%.

As for `O=S(=O)(Nc1ccc(Cl)cc1Cl)c1ccc(-c2cnc(C3CC3)o2)cc1`, the growth with SK-MEL-2 melanoma is 33.3%; in the experiment on EKVX NSCLC it was 38.1%; in the experiment with SN12C renal, 51.4%; in the experiment with UO-31 renal it was 53.7%; in the experiment with TK-10 renal, 48.4%; in the experiment on ACHN renal it was 53.6%. The growth was 38.8% in the experiment on CAKI-1 renal; 18.6% in the experiment on CCRF-CEM leukemia; 24.3% in the experiment with MOLT-4 leukemia; 21.6% in the experiment on RPMI-8226 leukemia; 40.2% in the experiment on OVCAR-5 ovarian; 52.6% with OVCAR-4 ovarian. For the same compound, the growth with SK-OV-3 ovarian is 41.6%; in the experiment on IGROV1 ovarian it was 29.2%; with OVCAR-3 ovarian, -17.8% (active); with HS 578T breast, 9.44% (active); in the experiment on NCI/ADR-RES ovarian, 0.514% (active).

For the compound `CCOC(=O)c1cnc2ccc(OC)cc2c1Nc1cccc(S(=O)(=O)NC)c1`, the growth in the experiment on SK-MEL-2 melanoma was 102%; in the experiment on EKVX NSCLC, 104%; with SN12C renal it was 92.9%; in the experiment on UO-31 renal it was 93.6%; with TK-10 renal, 110%; in the experiment with CAKI-1 renal it was 89.4%. Further, the growth in the experiment with A498 renal is 95.9%; in the experiment on CCRF-CEM leukemia, 93%; with MOLT-4 leukemia, 99.2%; in the experiment with SR leukemia, 95.6%; with RPMI-8226 leukemia it was 51.6%; in the experiment on OVCAR-8 ovarian it was 100%. Also, the growth with OVCAR-5 ovarian is 102%; in the experiment with OVCAR-4 ovarian, 104%; with SK-OV-3 ovarian, 113%; in the experiment with IGROV1 ovarian, 113%; in the experiment on OVCAR-3 ovarian, 103%; with HS 578T breast, 52.3%. In the experiment with NCI/ADR-RES ovarian, the growth was 90%.

For `COc1ccc(/C=N\NC(=O)CN2CCN(c3cc4c(cc3F)c(=O)c(C(=O)N/N=C/c3ccc(OC)cc3)cn4C3CC3)CC2)cc1`, the growth in the experiment with SK-MEL-2 melanoma is 103%; in the experiment with EKVX NSCLC, 71.7%; in the experiment with SN12C renal, 79%; in the experiment on UO-31 renal it was 57.6%; in the experiment with TK-10 renal, 100%; with CAKI-1 renal, 95.1%. Further, the growth is 73.6% in the experiment on A498 renal; 81.5% in the experiment on CCRF-CEM leukemia; 60% in the experiment on MOLT-4 leukemia; 72.1% in the experiment with SR leukemia; 69.4% in the experiment with RPMI-8226 leukemia; 92.2% in the experiment on OVCAR-8 ovarian. Besides, the growth with OVCAR-4 ovarian is 80.7%; in the experiment with SK-OV-3 ovarian, 112%; in the experiment on IGROV1 ovarian it was 72%; in the experiment with HS 578T breast it was 92.4%; in the experiment on NCI/ADR-RES ovarian, 88.2%.
